In the library only some 2.5% were active in any assay of this set; here they are far more common.
LGR2 inh: blocks bursicon-induced cAMP signaling via Drosophila LGR2. HEK293 LGR2, CRE-luciferase, bursicon-stimulated, 4 h. inhibition, % at 9.99 µM. 380,000 tested, 0.35% active;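 active = drop in luminescence signal, shown as inhibition above about 50% in the replicate tests, limit read from the data, passing the limit was not always enough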;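 note: agonist challenge used bursicon conditioned medium at about half maximal strength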
TROY signal inh: TROY signaling inhibition. Q293 LMP1-TROYcd NF-kB luciferase reporter, 4 h. inhibition, % at 10 µM. 360,000 tested, 0.98% active;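 active = compounds whose plate-normalised and pattern-corrected inhibition of the luciferase reporter signal at the single screening dose is 50% or more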
TWEAK Fn14 block: TWEAK-Fn14 signaling inhibition | AID 1159606 | TWEAK-stimulated Fn14 reporter cells, luciferase luminescence, 8 h | inhibition, % at 10 µM | 360,000 tested, 2% active; in the data active = inhibition above about 50%
EBV LMP1 NFkB: inhibitors of Epstein-Barr LMP1-induced NF-kappaB reporter; LMP1-induced NF-kappaB luciferase reporter cells, luminescence; inhibition, % at 12.5 µM; 350,000 tested, 0.69% active; AID 504558; in the data active = inhibition above about 41%
EWS-Fli inh: blocks EWS/Fli oncoprotein-driven transcription. 350,000 tested, 0.67% active. inhibition, % at 12.6 µM. A673 NR0B1-luciferase reporter, viability-normalised;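 active = mean inhibition of at least 50% after viability correction, with every replicate also passing that limit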;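 note: firefly luciferase signal divided by Alamar Blue viability fluorescence both relative to DMSO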
A number is an active result; i = inactive; nt = not tested or not shown.

SMILES	LGR2 inh	TROY signal inh	TWEAK Fn14 block	EBV LMP1 NFkB	EWS-Fli inh
Cc1cc(C)cc(-c2nnc(SCC(=O)c3ccc4c(c3)OCCO4)o2)c1	i	i	i	i	nt
CCN(CC)S(=O)(=O)c1ccc2oc(C(=O)NCC3COc4ccccc4O3)c(C)c2c1 (configuration not stated)	nt	i	56.3	i	nt
CCCNC(=O)Nc1ccc2c(c1)C(=O)N(C)C[C@H](OC)[C@@H](C)CN(C(=O)C1CC1)[C@@H](C)CO2	i	nt	nt	nt	i
O=C(c1ccc(F)cc1)N1CCCCN2[C@H](CO)[C@H](c3ccc(-c4ccc(F)cc4)cc3)[C@H]2C1	nt	nt	nt	nt	i
C[C@@H]1CN([C@@H](C)CO)C(=O)c2cccc(NC(=O)NC3CCCCC3)c2O[C@@H]1CN(C)C	i	nt	nt	nt	i
O=C(NCCS(=O)(=O)NCc1ccccc1)c1ccc2c(c1)OCO2	i	i	i	i	i
O=C(Nc1ccc(F)cc1)N[C@H]1CC[C@H](CCNS(=O)(=O)c2ccccc2F)O[C@@H]1CO	i	nt	nt	nt	i
CN(C)/C=C/C(=O)c1ccc2noc(-c3ccccc3)c2c1	i	i	i	60.4	i
N#Cc1c(Cl)cccc1N1CCCC1	nt	i	i	i	i
N#Cc1ccc(-c2ccc(OCC(O)Cn3nnc4ccccc43)cc2)cc1 (configuration not stated)	nt	52	i	i	nt
COCCn1c(C)cc(C(=O)CSc2nnc(C)s2)c1C	nt	i	91	74	nt
COc1cc(/C=N/Nc2ccccn2)ccc1O	i	88	63	i	i
CCN(CC)c1ccc(/C=N/NC(=O)c2ccco2)cc1	i	i	64	i	nt
CCN(CC)c1ccc2cc(C(=O)Nc3ccccn3)c(=O)oc2c1	nt	53	87	i	nt
O=C(CCl)N1c2ccccc2CCc2ccccc21	i	i	i	i	83.9
Cn1cnc(S(=O)(=O)N2CC[C@@H]3[C@H](CO)Nc4ccc(C#Cc5ccccc5F)cc4[C@@H]32)c1	i	nt	nt	nt	i
Cc1ccc(C(=O)Nc2cnc3ccccc3c2)cc1	nt	86.8	105.2	78.6	nt
CC(C)N1C(=O)CCC1C(=O)N1CCN(c2ccc(F)cc2)CC1 (configuration not stated)	i	i	i	i	i
CC(C)NC(=O)N1[C@@H](CO)[C@H](c2ccccc2)[C@@H]1CNC(=O)CN(C)C	i	nt	nt	nt	i
O=C1c2ccccc2C(=O)C1c1ccc2ccccc2n1	nt	i	95	i	nt
CC(C)(C)C(=O)NC(NC(=S)Nc1sc2c(c1C#N)CCCC2)C(Cl)(Cl)Cl (configuration not stated)	nt	58.9	i	i	nt
CN(C)CCCNC(=O)[C@H]1[C@H](CO)[C@H]2Cn3c(ccc(-c4cccnc4)c3=O)[C@@H]1N2C(=O)CC1CC1	i	nt	nt	nt	i
CO[C@H]1CN(C)C(=O)c2cc(NC(=O)C3CCC3)ccc2OC[C@@H](C)N(Cc2ccccn2)C[C@H]1C	i	nt	nt	nt	i
COc1ccc(C2CC(=O)c3c([nH]c(C(=O)OC(C)C)c3C)C2)cc1OC (configuration not stated)	nt	i	i	i	i
COc1ccc(C(=O)Nn2c(C)nc3ccccc3c2=O)cc1OC	i	59.2	i	i	i
SMILES	LGR2 inh	TROY signal inh	TWEAK Fn14 block	EBV LMP1 NFkB	EWS-Fli inh
C[C@H](CO)N1C[C@H](C)[C@H](CN(C)C(=O)c2ccncc2)OCCCC[C@H](C)Oc2ccc(NC(=O)C3CCCCC3)cc2C1=O	i	nt	nt	nt	i
CC1CCN(CC(C)OC(=O)c2ccc3c(c2)OCCO3)CC1 (configuration not stated)	i	i	i	i	i
O=C(N[C@@H]1CC[C@H](CCn2cc(-c3cccnc3)nn2)O[C@@H]1CO)c1ccccc1F	i	nt	nt	nt	i
COc1ccc(OCC(=O)Nn2c(-c3ccc(C)cc3)nc3ccccc3c2=O)cc1	i	72	72	i	nt
C[C@H]1CN([C@@H](C)CO)C(=O)c2ccccc2-c2ccccc2CO[C@H]1CN(C)C(=O)Nc1cccc(Cl)c1Cl	i	nt	nt	nt	i
COc1ccc(-c2nnc(Sc3nc4ccccc4o3)c3ccccc23)cc1	i	i	74	i	i
C[C@@H]1CN([C@H](C)CO)C(=O)c2cc(NS(=O)(=O)c3cccs3)ccc2O[C@@H](C)CCCCO[C@@H]1CN(C)C(=O)CCCN(C)C	i	nt	nt	nt	i
COC(=O)c1ccc(-c2ccc(C(c3c(C)[nH][nH]c3=O)c3c(C)[nH][nH]c3=O)o2)cc1	i	i	56	i	i

High-throughput results deposited in PubChem by several laboratories.
